The values that follow come from PubChem BioAssay (EPA / NIEHS).

Structures are written as SMILES. Results filed as inconclusive are left out. The source made the active and inactive calls. The calls were made as follows, unless noted: active = hit-call score of the fitted dose curve at least 0.9, where 1 is the maximum; inactive = score below 0.9.

Read-out in test [1]: Monocyte Chemoattractant Protein-1 (MCP1), CCL2 (gene 6347)
In words: BSK_LPS_MCP1: BioMAP Diversity Plus: LPS Assay for Monocyte Chemoattractant Protein-1 (MCP1) Biomarker Activity (AID 2283081).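 As to AC50: secreted MCP-1 protein quantified by ELISA in culture supernatant.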 Particulars: primary human HUVEC with PBMC; actives raise or lower the signal. Summed up: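 LPS-stimulated HUVEC/PBMC co-culture; chemical, 24 h; MCP-1 by ELISA; bidirectional fit vs DMSO; cytotoxicity via SRB (0.1% stain, 10% TCA fix, 560 nm) in parallel wells.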

Test [2] can be described thus: BSK_LPS_PGE2: BioMAP Diversity Plus: LPS Assay for Prostaglandin E2 (PGE2) Biomarker Activity (AID 2283082).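 As to AC50: secreted prostaglandin E2 measured by ELISA in LPS-stimulated co-culture.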 The conditions noted are these: primary human HUVEC with PBMC; actives raise or lower the signal. The method in brief: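 LPS-activated HUVEC/PBMC co-culture; cmpd dosed, 24 h; PGE2 by ELISA; bidirectional fit vs DMSO; SRB (0.1%, TCA-fixed, 560 nm) in parallel plates for overt cytotox.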

Read-out in test [3]: Macrophage colony-stimulating factor (MCSF), CSF1 (gene 1435)
The test is described as follows: BSK_LPS_MCSF: BioMAP Diversity Plus: LPS Assay for Macrophage colony-stimulating factor (MCSF) Biomarker Activity (AID 2283083). Particulars: primary human HUVEC with PBMC; actives raise or lower the signal. Summed up:
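Compound is added to a human vascular primary co-culture of umbilical vein endothelium and blood mononuclear cells. After 24 h, M-CSF is quantified by ELISA. Signal changes are fitted in both directions against DMSO.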

Read-out in test [4]: Tissue Factor, F3 (gene 2152)
In words: BSK_LPS_TissueFactor: BioMAP Diversity Plus: LPS Assay for Tissue Factor Biomarker Activity (AID 2283084). The conditions noted are these: primary human HUVEC with PBMC; actives raise or lower the signal. Summed up: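 In this co-culture system of umbilical vein endothelium with PBMC, stimulated with LPS, cell-surface CD142 is detected by ELISA at 24 h. Endpoint values derive from bidirectional fitting, DMSO serving as baseline.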

Read-out in test [5]: Tumor necrosis factor (Homo sapiens) (UniProt P01375)
The test is described as follows: BSK_LPS_TNFa: BioMAP Diversity Plus: LPS Assay for Tumour Necrosis Factor alpha (TNFa) Biomarker Activity (AID 2283085). Particulars: primary human HUVEC with PBMC; actives raise or lower the signal. Summed up: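 Read-out is ELISA of TNFa in primary human endothelial cell–PBMC co-cultures at 24 h after compound. Activity in either direction was fitted against DMSO.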

Read-out in test [6]: Vascular cell adhesion molecule 1 (VCAM1), VCAM1 (gene 7412)
In words: BSK_LPS_VCAM1: BioMAP Diversity Plus: LPS Assay for Vascular cell adhesion molecule 1 (VCAM1) Biomarker Activity (AID 2283086). Particulars: primary human HUVEC with PBMC; actives raise or lower the signal. The method in brief: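 HUVEC + PBMC co-culture, LPS system; compound 24 h; VCAM-1 by ELISA; bidirectional fit vs DMSO control; parallel SRB (0.1%, TCA-fixed, 560 nm) for cytotoxicity.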

Read-out in the next test: CD38, CD38 (gene 952)
In words: BSK_SAg_CD38: BioMAP Diversity Plus: SAg Assay for CD38 Biomarker Activity (AID 2283087). The conditions noted are these: primary human HUVEC with PBMC; actives raise or lower the signal. The method in brief:
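Human HUVEC plus PBMC co-culture stimulated with superantigen; CD38 measured by ELISA 24 h after chemical dosing. Fluorescence read-out, bidirectional fit against DMSO; cytotoxicity tracked in parallel by SRB and Alamar Blue.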

Read-out in a further test: CD40, CD40 (gene 958)
In words: BSK_SAg_CD40: BioMAP Diversity Plus: SAg Assay for CD40 Biomarker Activity (AID 2283088). The conditions noted are these: primary human HUVEC with PBMC; actives raise or lower the signal. The method in brief:
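Fluorescence ELISA read-out of CD40 from umbilical vein endothelium plus peripheral blood mononuclear cells, sampled 24 h after dosing. Values come from bidirectional curve fitting with DMSO as baseline.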

Read-out in another test: CD69, CD69 (gene 969)
The test is described as follows: BSK_SAg_CD69: BioMAP Diversity Plus: SAg Assay for CD69 Biomarker Activity (AID 2283089).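 As to AC50: cell surface CD69 protein quantified by ELISA with fluorescence detection.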 Particulars: primary human HUVEC with PBMC; actives raise or lower the signal. Summed up:
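ELISA, fluorescence read-out: CD69 on human umbilical vein endothelial cell + PBMC co-culture, 24 h post-dosing. Gain or loss of signal fitted bidirectionally against DMSO baseline.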

Read-out in test [7]: Monocyte Chemoattractant Protein-1 (MCP1), CCL2 (gene 6347)
The test is described as follows: BSK_SAg_MCP1: BioMAP Diversity Plus: SAg Assay for Monocyte Chemoattractant Protein-1 (MCP1) Biomarker Activity (AID 2283090). Particulars: primary human HUVEC with PBMC; actives raise or lower the signal. The method in brief:
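MCP-1 levels in the endothelial–PBMC SAg co-culture were quantified by ELISA at 24 h post-dosing; both increases and decreases versus DMSO scored. Cytotoxicity monitored by SRB total protein in parallel cultures.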

Read-out in test [8]: E-selectin (Homo sapiens) (UniProt P16581)
The test is described as follows: BSK_SAg_Eselectin: BioMAP Diversity Plus: SAg Assay for Eselectin Biomarker Activity (AID 2283091). The conditions noted are these: primary human HUVEC with PBMC; actives raise or lower the signal. The method in brief:
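Primary human endothelial cells and peripheral blood mononuclear cells were co-cultured and exposed to chemical for 24 hours. E-selectin levels were then quantified by ELISA, with bidirectional curve fitting normalised to DMSO controls.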

Read-out in test [9]: Monokine induced gamma interferon (MIG), CXCL9 (gene 4283)
In words: BSK_SAg_MIG: BioMAP Diversity Plus: SAg Assay for Monokine induced gamma interferon (MIG) Biomarker Activity (AID 2283092). Particulars: primary human HUVEC with PBMC; actives raise or lower the signal. Summed up:
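ELISA readout of MIG/CXCL9; primary human umbilical vein endothelial cells co-cultured with peripheral blood mononuclear cells; 24 h post-dose; gain/loss fit vs DMSO baseline.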

The nature of test [10]: BSK_SAg_PBMCCytotoxicity: PBMC Cytotoxicity Assessment in the BioMAP Diversity Plus: SAg Assay (AID 2283093).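 Also: PBMC viability measured as Alamar Blue reduction fluorescence at 546/580 nm; fitted both ways against DMSO so a hit may be loss or gain of signal.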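 As to AC50: PBMC superantigen activated with SEB plus TSST-1 one hour after compound addition.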 The conditions noted are these: primary human HUVEC with PBMC. The method in brief: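 HUVEC/PBMC co-culture; PBMC exposed to chemical 1 h before SEB and TSST-1 activation (20 ng/mL each), incubated 90 h, then Alamar Blue 6 h, fluorescence 546/580 nm. Bidirectional fit versus DMSO baseline.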

Read-out in test [11]: Interleukin-8 (IL8), CXCL8 (gene 3576)
In words: BSK_SAg_IL8: BioMAP Diversity Plus: SAg Assay for Interleukin-8 (IL8) Biomarker Activity (AID 2283094). Particulars: primary human HUVEC with PBMC; actives raise or lower the signal. Summed up:
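ELISA read-out of IL-8 in a primary human vascular co-culture (umbilical vein endothelium plus PBMC), taken 24 h after compound addition. Values derive from bidirectional fits against DMSO negative controls.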

Test [12] is described as follows: BSK_SAg_Proliferation: Cell Proliferation Assessment in the BioMAP Diversity Plus: SAg Assay (AID 2283095).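 Also: relative cell number as total protein by SRB absorbance in sub-confluent culture.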 The conditions noted are these: primary human HUVEC with PBMC. The method in brief: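 Cells (endothelium plus PBMC, human primary) were dosed with chemical, cultured 96 h, fixed in 10% TCA and stained with 0.1% SRB. Absorbance at 560 nm gave relative protein, fitted bidirectionally relative to DMSO.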

A short description of test [13]: BSK_SAg_SRB: Viability Assessment in the BioMAP Diversity Plus: SAg Assay (AID 2283096).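 Also: cells read one day after compound addition; hits may be either gain or loss of signal compared with DMSO.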 Particulars: primary human HUVEC with PBMC. Summed up:
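Human umbilical vein endothelial cells co-cultured with PBMC, read 24 h after compound dosing. Total protein measured by sulforhodamine B staining (0.1% SRB after 10% TCA fixation, absorbance 560 nm); bidirectional fit versus DMSO baseline.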

Test [14] has as its target human CYP2A6, CYP2A6 (gene 1548) (UniProt P11509). The test is described as follows: NVS_ADME_hCYP2A6: NovaScreen (NVS) CYP450-related Enzyme Activity (ADME) Assay for human CYP2A6 (AID 2283099; active = hit-call score of the fitted dose curve at least 0.9, where 1 is the maximum). The method in brief:
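Recombinant human CYP2A6 from insect cells was incubated with chemical for 0.5 h and activity read by fluorescence. Single-concentration duplicates at 10 uM preceded concentration-response testing to 20 uM, with activity referenced to acetonitrile.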

Chain of E-selectin (Homo sapiens) (P16581 whole entry, looked up): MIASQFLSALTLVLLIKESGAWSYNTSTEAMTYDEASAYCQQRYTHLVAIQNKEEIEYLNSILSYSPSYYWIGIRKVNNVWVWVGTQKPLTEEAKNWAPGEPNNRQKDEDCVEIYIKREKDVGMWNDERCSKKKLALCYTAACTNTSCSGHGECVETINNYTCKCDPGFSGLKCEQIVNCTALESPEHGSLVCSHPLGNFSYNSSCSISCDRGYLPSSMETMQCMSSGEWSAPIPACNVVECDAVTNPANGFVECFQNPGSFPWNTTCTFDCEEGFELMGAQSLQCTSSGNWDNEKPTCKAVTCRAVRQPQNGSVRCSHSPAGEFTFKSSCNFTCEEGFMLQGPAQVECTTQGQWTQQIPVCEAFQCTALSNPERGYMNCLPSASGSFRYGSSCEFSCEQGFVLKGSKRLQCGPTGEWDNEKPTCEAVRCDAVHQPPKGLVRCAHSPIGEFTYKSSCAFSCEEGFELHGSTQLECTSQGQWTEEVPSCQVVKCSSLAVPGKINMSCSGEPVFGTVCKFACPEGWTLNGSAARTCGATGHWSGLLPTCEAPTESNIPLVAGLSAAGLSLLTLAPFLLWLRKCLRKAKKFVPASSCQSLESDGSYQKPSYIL
Chain of Tumor necrosis factor (Homo sapiens) (P01375 whole entry, looked up): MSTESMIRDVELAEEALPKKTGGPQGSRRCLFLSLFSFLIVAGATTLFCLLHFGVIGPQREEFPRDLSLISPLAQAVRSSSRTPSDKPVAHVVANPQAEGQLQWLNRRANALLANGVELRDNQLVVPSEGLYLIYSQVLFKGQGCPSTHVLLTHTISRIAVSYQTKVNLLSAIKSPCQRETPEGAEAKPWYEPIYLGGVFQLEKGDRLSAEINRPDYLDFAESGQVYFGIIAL
Chain of human CYP2A6, CYP2A6 (gene 1548) (P11509 whole entry, looked up): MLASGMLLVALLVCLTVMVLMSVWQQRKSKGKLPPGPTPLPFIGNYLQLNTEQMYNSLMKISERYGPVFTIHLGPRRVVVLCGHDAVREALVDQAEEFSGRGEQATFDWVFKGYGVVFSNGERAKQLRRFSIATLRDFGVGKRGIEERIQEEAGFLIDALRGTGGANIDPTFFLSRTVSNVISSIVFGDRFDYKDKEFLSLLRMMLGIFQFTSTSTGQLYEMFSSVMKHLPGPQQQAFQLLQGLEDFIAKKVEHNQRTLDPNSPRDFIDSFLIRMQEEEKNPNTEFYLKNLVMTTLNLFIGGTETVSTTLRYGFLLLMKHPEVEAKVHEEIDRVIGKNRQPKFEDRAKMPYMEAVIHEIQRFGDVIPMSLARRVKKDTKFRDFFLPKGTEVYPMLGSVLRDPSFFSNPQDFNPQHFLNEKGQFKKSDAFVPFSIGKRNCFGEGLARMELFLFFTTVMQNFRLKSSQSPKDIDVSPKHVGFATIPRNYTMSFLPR

On to `Cc1ccccc1CO[C@@H]1C[C@@]2(C(C)C)CC[C@]1(C)O2`, for which the outcome in [1], in test [2], in test [3], in test [4], in [5] and in [6] was inactive. Besides, the outcome is “inactive” in the test with CD38, CD38 (gene 952); “inactive” in the test with CD40, CD40 (gene 958); “inactive” with CD69, CD69 (gene 969); “inactive” in test [7]; “inactive” in test [8]; “inactive” in test [9]. Moreover, the result in test [10], in [11], in test [12] and in [13] was inactive.
On to `Cc1cccc([N+](=O)[O-])c1`, for which the outcome in [1], in [2], in test [3], in test [4], in test [5] and in test [6] was inactive. Further, the outcome with CD38, CD38 (gene 952) was “inactive”; in the test with CD40, CD40 (gene 958) it was “inactive”; with CD69, CD69 (gene 969), “inactive”; in test [7], “inactive”; in test [8], “inactive”; in test [10] it was “inactive”. In addition, the result in test [11], in test [12], in test [13] and in test [14] was inactive.
Broadly, the AC50 is the concentration at which the activity in the assay is half-maximal. In the case of `CCCCCCCCCC[N+](C)(C)CCCCCCCCCC`, the AC50 in test [1] is 4.16 µM (active); in [2], 3.88 µM (active); in [3], 3.79 µM (active); in [4] it was 4.31 µM (active); in test [5], 3.79 µM (active); in test [6], 7.43 µM (active). In addition, the half-maximal activity concentration (AC50) with CD38, CD38 (gene 952) was 2.38 µM (active); in the test with CD40, CD40 (gene 958), 4.45 µM (active); with CD69, CD69 (gene 969), 4.61 µM (active); in test [7], 3.45 µM (active); in test [8], 2.19 µM (active); in [10], 1.77 µM (active). Besides, the results for the AC50 in [11], in [12] and in [13] were 7.36 µM (active), 0.148 µM (active) and 5.35 µM (active), respectively.
With `O=S(=O)(O)C(F)(F)C(F)(F)C(F)(F)C(F)(F)F`, the result in test [1], in test [2], in test [3], in test [4], in test [5] and in test [6] was inactive. In addition, the outcome is “inactive” with CD38, CD38 (gene 952); “inactive” with CD40, CD40 (gene 958); “inactive” with CD69, CD69 (gene 969); “inactive” in test [7]; “inactive” in test [8]; “inactive” in test [10]. In addition, the outcome in [11], in test [12] and in [13] was inactive.
With `Cc1ccc(O)c(C)c1`, the outcome is “inactive” in test [1]; “inactive” in [3]; “inactive” in test [4]; “inactive” with CD38, CD38 (gene 952); “inactive” with CD40, CD40 (gene 958); “inactive” with CD69, CD69 (gene 969). Moreover, the outcome in test [7], in test [8], in [9], in test [10], in [11] and in test [12] was inactive. The outcome in [13] was inactive. Moreover, the AC50 in test [2] is 3.27 µM (active); in [6], 4.7 µM (active).
In the case of `Nn1cnnc1`, the outcome in test [1], in test [2], in test [3], in [4], in [5] and in test [6] was inactive. The outcome was “inactive” with CD38, CD38 (gene 952); “inactive” with CD40, CD40 (gene 958); “inactive” in the test with CD69, CD69 (gene 969); “inactive” in [7]; “inactive” in test [8]; “inactive” in test [9]. Besides, the outcome in test [10], in test [11], in [12] and in test [13] was inactive.
